# Screening results deposited in PubChem by National Center for Advancing Translational Sciences (NCATS).
# VDR inhibitor = blocks the human vitamin D receptor; Potency, µM, without a hit: max response, negative = inhibition, actives largely listed as inhibitors; 400,000 compounds, 0.93% hits; P11473; VDR-SRC2-3 peptide fluorescence polarization, 2 h; also: % is scaled to controls: 0 for no effect and ±100 for the full control effect
# Target sequence (P11473 whole entry, looked up): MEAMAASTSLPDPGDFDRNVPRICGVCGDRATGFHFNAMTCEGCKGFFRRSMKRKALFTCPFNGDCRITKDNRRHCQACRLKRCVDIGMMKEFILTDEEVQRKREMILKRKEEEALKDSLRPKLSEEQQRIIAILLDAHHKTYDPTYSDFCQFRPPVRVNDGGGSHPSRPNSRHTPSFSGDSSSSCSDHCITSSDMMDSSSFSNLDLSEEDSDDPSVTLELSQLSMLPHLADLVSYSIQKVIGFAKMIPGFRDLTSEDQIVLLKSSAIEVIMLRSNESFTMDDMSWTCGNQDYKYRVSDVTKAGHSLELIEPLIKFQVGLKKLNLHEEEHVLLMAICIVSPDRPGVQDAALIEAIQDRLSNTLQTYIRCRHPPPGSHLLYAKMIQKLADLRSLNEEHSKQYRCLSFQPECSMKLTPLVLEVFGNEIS
#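 Reagent solutions, kept cold and dark, are dispensed first; compounds are then pinned in at 23 nl, plates briefly spun, and incubated 2 h at ambient temperature. Inhibition of VDR–SRC2-3 peptide binding is read by fluorescence polarization.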
# Tb PFK inh = inhibitors of T. brucei phosphofructokinase; O15648; T. brucei PFK, ADP-Glo luminescence; AID 485367; 330,000 compounds, 0.17% hits; Potency, µM (doses to about 57.5 µM), for inactives: at the top dose activity, negative = inhibition, usual class: inhibitors;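 also: 0% = uninhibited 1x PFK enzyme wells and -100% = no-enzyme wells; nearly all actives have a fitted effect of over 60% in size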
#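 ADP-Glo luminescence quantified ADP after 45 min at room temperature, with 1.25 nM T. brucei PFK, 0.1 mM ATP and 0.5 mM fructose-6-phosphate in pH 8.0 TEA buffer. qHTS titrations up to 57 µM; curves classified by quality.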
# S-ASM inh = inhibitors of human secretory acid sphingomyelinase | AID 504937 | placental ASM, HMU-PC fluorogenic substrate, 60 min | P17405 | Potency, µM (doses to about 57.5 µM), for inactives: at the top dose activity change, negative = inhibition, hits mostly inhibitors | 340,000 compounds, 0.006% hits
#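 Human placenta-derived ASM enzyme was preincubated with compound for 10 minutes at room temperature, then given fluorogenic substrate HMU-PC0 (9 uM final) for 60 minutes at 37 °C; a pH 10 stop preceded fluorescence reading at Ex 386/Em 447 nm.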
# TDP1 block = inhibitors of human tyrosyl-DNA phosphodiesterase TDP1; Q9NUW8; recombinant TDP1, AlphaScreen DNA substrate cleavage; Potency, µM (top dose mostly 130 µM), inactives show at the highest dose activity change, negative = inhibition, actives largely listed as inhibitors; 350,000 compounds, 0.28% hits; AID 485290; also: % is scaled to controls: 0 for no effect and ±100 for the full control effect; nearly all actives have a fitted effect of over 40% in size
#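 Compounds were preincubated with Tdp1 (1 nM final) for 15 min at room temperature before substrate (15 nM final) started a 5 min reaction; beads (10 ug/ml final) were then added for 10 min before AlphaScreen detection.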
# Pin1 inh = inhibitors of human Pin1; Q13526; Pin1 FP peptide displacement, HiFluor488, 10 min; Potency, µM (highest dose often 115 µM), inactives show top-dose activity, negative = inhibition, hits mostly inhibitors; 390,000 compounds, 0.009% hits; AID 504891; active = well fitted inhibition curve with a large enough effect in the polarisation, with a control signal flat, not every such curve was filed as active; inconclusive = small, poorly fitted or top-dose-only effect, or effect the other way, or a change in a side signal; inactive = no such curve, though single readings can be large or run the other way; the % refers to the polarisation; also: % is scaled to controls: 0 for no effect and ±100 for the full control effect
# Target sequence (Q13526 whole entry, looked up): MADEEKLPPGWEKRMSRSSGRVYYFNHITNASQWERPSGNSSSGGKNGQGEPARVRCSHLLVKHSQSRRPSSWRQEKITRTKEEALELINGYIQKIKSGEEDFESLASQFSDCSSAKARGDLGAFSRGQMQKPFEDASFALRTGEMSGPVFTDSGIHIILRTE
# PLK1 PBD block = blocks phosphopeptide binding to human PLK1 polo-box domain; P53350; Plk1 PBD binding of FITC phosphopeptide, fluorescence polarization; Potency, µM, without a hit: max response, negative = inhibition, actives largely listed as inhibitors; 360,000 compounds, 2.8% hits; AID 720504; also: series mostly up to about 57 µM; % is scaled to controls: 0 for no effect and ±100 for the full control effect; nearly all actives have a fitted effect of over 65% in size
# TbPYK confirm = Trypanosoma brucei pyruvate kinase inhibition, cherry-pick confirmation | shares compounds with PLK1 PBD block | recombinant TbPYK, Kinase-Glo ATP luminescence | Potency, µM (series often up to 76.9 µM), without a hit: at the highest dose activity change, negative = inhibition, hits mostly inhibitors | 890 compounds, 67% hits; also: % is scaled to controls: 0 for no effect and ±100 for the full control effect; nearly all actives have a fitted effect of over 70% in size
# TbPYK orthogonal = orthogonal confirmation of Trypanosoma brucei pyruvate kinase inhibitors. AID 720584. recombinant TbPYK, ADP-Glo luminescence, 60 min. shares compounds with PLK1 PBD block. Potency, µM (doses to about 76.9 µM), for the others: top-dose activity change, negative = inhibition, hits mostly inhibitors. 890 compounds, 62% hits; also: % is scaled to controls: 0 for no effect and ±100 for the full control effect; nearly all actives have a fitted effect of over 75% in size
# * marks the source's active call; other numbers are inactive results; ? = inconclusive; . = no result given; [ ] = another dose, or the depositor's remark. Shown are actives, neighbours in structure and some others; about 3.1% of the full set was active somewhere. Unless noted, calls follow the shape of the dose curve; as a rule, active = well fitted curve in the direction sought with a large enough effect; inconclusive = small, poorly fitted or top-dose-only effect, or another doubt; inactive = no such curve, though single readings can be large; an effect the other way counts as inactive or inconclusive. Potency is read from the fitted curve at half-maximal effect.
SMILES,VDR inhibitor,Tb PFK inh,S-ASM inh,TDP1 block,Pin1 inh,PLK1 PBD block,TbPYK confirm,TbPYK orthogonal
COc1ccc(OCC(=O)Nc2ccc(Cl)cc2C(=O)c2ccccc2)cc1,17%,-5%,-5%,2%,-1%,-11%,.,.
COc1ccc(N2C(=O)NC(=O)/C(=C\c3ccc([N+](=O)[O-])s3)C2=O)cc1,71µM*,-12%,-24%,-1%,?,2.7µM*,7.9µM*,16µM*
NNC(N)=S,.,.,.,13%,.,.,.,.
CCOc1cc(-c2c(C#N)c(=O)[nH]c3c2c(C)nn3-c2ccc(F)cc2)ccc1O,4%,5%,14%,-1%,-2%,?,.,.
Cc1nn(Cc2ccccc2)c(C)c1C=C1C(=O)NC(=O)NC1=O,-26%,9%,-1%,0%,12%,9.5µM*,18µM*,32µM*
C=C(Cl)Cl,.,.,.,14%,.,.,.,.
Cc1ccc(-n2c(O)c(C=Nc3ccc(S(N)(=O)=O)cc3)c(=O)[nH]c2=O)cc1,8%,0%,3%,-2%,-1%,0%,.,.
O=C1NC(=O)C(=Cc2ccc(N3CCN(C(=O)c4ccccc4)CC3)c([N+](=O)[O-])c2)C(=O)N1,50µM*,3%,-1%,-3%,1%,6.7µM*,32µM*,35µM*
CS(=N)(=O)CC[C@@H](N)C(=O)O (some centres undefined),4%,.,.,11%[21 µM],.,.,.,.
O=C1NC(=O)N(c2ccc3c(c2)OCO3)C(=O)/C1=C\c1ccc(-c2ccccc2C(=O)O)o1,?,-23%,10%,11µM*,?,3µM*,13µM*,?
C=C/C(=C/C(=O)C[C@H](C)C[C@@H](C)CC[C@H](O)[C@H](C)C(=O)C[C@@H](O)[C@H](C)[C@@H](C)OC(=O)C[C@@H](O)C1=C(C)C(=O)OC1=O)CC,?,.,.,-9%[21 µM],.,.,.,.
Cc1cccc2c1=NC(=O)/C(=C/c1c(O)[nH]c(=O)[nH]c1=O)C=2,?,-6%,14%,-3%,4%,7.5µM*,25µM*,?
CN1[C@@H]2CC[C@H]1CC(OC(c1ccc(F)cc1)c1ccc(F)cc1)C2 (some centres undefined),-17%,.,.,6%,.,.,.,.
COc1ccc(CN2C(=O)NC(=O)/C(=C\c3ccco3)C2=O)cc1,54%,0%,-9%,.,8%,1.2µM*,28µM*,?
Nc1ccc([N+](=O)[O-])cc1[N+](=O)[O-],.,.,.,17%,.,.,.,.
Brc1cccc(-c2ccccc2)c1,.,.,.,1%,.,.,.,.
O=C1NC(=S)NC(=O)C1C/C=C/c1ccccc1,79µM*,-1%,-1%,-4%,-4%,11µM*,8.9µM*,11µM*
CNC(=O)[C@@H]1C[C@H]1[C@@H](NP(=O)(c1ccccc1)c1ccccc1)c1ccccc1,.,.,.,7%,.,.,.,.
Clc1ccc2c(c1)CCc1cccnc1C2=C1CCNCC1,?,-4%,.,5%,.,.,.,.
O=C1NC(=O)N(c2ccccc2F)C(=O)/C1=C/c1ccc(Sc2nc3ccccc3[nH]2)o1,?,?,-3%,2%,?,?,14µM*,16µM*
COc1ccc(S(=O)(=O)N(C)C[C@H]2OCCCC[C@@H](C)Oc3ccc(N(C)C)cc3C(=O)N([C@H](C)CO)C[C@@H]2C)cc1,.,.,.,.,.,-13%,2.5µM*,6.3µM*
CN1CCN(C(=S)c2ccc([N+](=O)[O-])cc2)CC1,?,-6%,-3%,3%,-2%,5.3µM*,5µM*,13µM*
CNCCc1ccc(O)c(O)c1,?,.,15%,9%[56.1 µM],3%,-2%,.,.
O=C1NC(=O)N(CCc2ccc(F)cc2)C(=O)/C1=C/c1ccco1,39%,-7%,-6%,.,3%,1.1µM*,32µM*,?
CN(C)C1(CNC(=O)Nc2ccc(Cl)c(Cl)c2)CCCCC1,-8%,-6%,2%,.,-6%,-7%,.,.
SMILES,VDR inhibitor,Tb PFK inh,S-ASM inh,TDP1 block,Pin1 inh,PLK1 PBD block,TbPYK confirm,TbPYK orthogonal
COC(=O)C12CC3=CC(CC3=O)Cc3ccccc3[C@@H]1CNC2=O (some centres undefined),-27%,.,.,4%,.,.,.,.
CCOC(=O)Nc1ccc(NCc2ccc(F)cc2)nc1N,6.3µM*,-4%,99%,17%[56.1 µM],?,7.5µM*,4.5µM*,11µM*
O=Cc1ccc(Cl)cc1Cl,.,.,.,16%,.,.,.,.
COc1cc(C=C2C(=O)NC(=O)NC2=O)ccc1OCc1ccc([N+](=O)[O-])cc1,?,-6%,-6%,8%,-3%,6.7µM*,13µM*,28µM*
CC(C)C[C@H](NC(=O)[C@H](Cc1ccccc1)NC(=O)CNC(=O)[C@H](CO)NC(=O)[C@@H](N)Cc1ccc(O)cc1)C(=O)N[C@H](C(=O)O)[C@H](C)O,1%,.,.,6%,.,.,.,.
O=C1NC(=O)N(c2cccc(Cl)c2)C(=O)/C1=C\c1ccc(Sc2nc3ccccc3[nH]2)o1,?,-19%,-11%,.,?,2.7µM*,16µM*,16µM*
N#CC(Cl)Cl,.,.,.,-6%,.,.,.,.
COc1ccc(N2C(=O)NC(=O)/C(=C/c3ccc([N+](=O)[O-])s3)C2=O)cc1,40µM*,-11%,-23%,-2%,?,3µM*,6.3µM*,13µM*
COc1ccccc1N1C(=O)NC(=O)/C(=C/c2ccc([N+](=O)[O-])s2)C1=O,45µM*,?,-2%,-5%,.,3.4µM*,?,?
O=C1C2CCCN2C(c2cccnc2)N1c1ccc(Cl)c(Cl)c1 (centres undefined),-1%,-5%,-3%,2%,3%,-3%,.,.
